# Legend:
# Conditions in all cases: concentration: 1 μM, replicates: in singlicate; n = 1
# MAPKAPK5 = tested on: MAPKAPK5
# MARK1 = tested on: MARK1
# MARK2 = tested on: MARK2
# MARK3 = tested on: MARK3
# MARK4 = tested on: MARK4
# MAST1 = tested on: MAST1
# MEK1 = tested on: T1, MEK1
# T1 construct: gene MAP2K1
# MEK2 = tested on: T2, MEK2
# T2 construct: gene MAP2K2
# MEK3 = tested on: T3, MEK3
# T3 construct: gene MAP2K3
# MEK4 = tested on: T4, MEK4
# T4 construct: gene MAP2K4
# 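Further: KINOMEscan kinase panel screen.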
Structure (SMILES),%Inh (MAPKAPK5) [%],%Inh (MARK1) [%],%Inh (MARK2) [%],%Inh (MARK3) [%],%Inh (MARK4) [%],%Inh (MAST1) [%],%Inh (MEK1) [%],%Inh (MEK2) [%],%Inh (MEK3) [%],%Inh (MEK4) [%]
c1ccc(Oc2ccc(Nc3ccnc4cc(-c5ccc(CNCCN6CCOCC6)o5)ccc34)cc2)nc1 [GW567145],0,0,0,0,0,34,90.8,94.2,0,0
C[C@@H]1CC[C@@H](C(=O)Nc2ccccc2)CN1c1cc(-c2ccc3c(N)n[nH]c3c2)nc(N)n1 [GSK2286062],0,0,9,0,0,3,15,1,33,8
O=C(Nc1cccc(-c2nn3ccccc3c2-c2ccnc(Nc3cccc(C(F)(F)F)c3)n2)c1)c1c(F)cccc1F [GSK292658],0,0,0,3,0,0,3,0,0,17
COc1ccc(-c2coc3ccc(-c4nnc(SCc5ccc(OC)c(C(F)(F)F)c5)o4)cc23)cc1,23,5,2,0,4,13,13,22,10,30
Cl.Cl.NCC(NCc1ccc(-c2ccnc3[nH]ccc23)s1)c1ccccc1 (stereo not shown) [GSK1321565],0,0,0,0,0,11,0,0,49,18
COc1cc(Nc2ncc3c(C)nc(-c4cc5ccccc5[nH]4)n3n2)cc(OC)c1OC [GW869516],0,16,11,3,22,13,0,0,0,0
Cl.c1ccc(-c2ccc3c(Nc4ccc5[nH]ccc5c4)ccnc3c2)nc1 [GW440138],0,0,0,0,0,0,0,0,0,0
Cl.Cl.NCC(NC(=O)c1cc(-c2ccccc2)c(-c2ccnc3[nH]ccc23)s1)c1ccccc1 (stereo not shown) [GSK1321561],0,0,0,11,3,0,5,0,51,42
c1ccc(-c2n[nH]cc2Nc2ccnc3ccccc23)nc1 [GW694077],0,0,0,0,1,3,0,0,92.5,92.8
COc1cc(Nc2nccc(-c3c(-c4cccc(NC(=O)c5c(F)cccc5F)c4)nn4ccccc34)n2)cc(OC)c1OC [GSK323521],3,6,0,51,17,0,4,0,0,41
COc1ccc(Nc2nccc(N3CCC(NC(=O)Nc4cccc(OC)c4)C3)n2)cc1 (stereo not shown) [GSK1379742],0,0,0,0,0,23,0,0,0,24
COc1cc(Nc2nccc(N3CCC(NC(=O)Nc4cccc(C(C)=O)c4)C3)n2)cc(OC)c1OC (stereo not shown) [GSK1379753],0,0,0,0,6,0,0,0,0,55
COc1cc2c(cc1OCCN1CCNCC1)ncc1c3ccc(C#N)cc3[nH]c21,0,0,8,0,0,83,34,57,34,18
Cc1occc1-c1ncc(OC[C@@H](N)Cc2c[nH]c3ccccc23)cc1-c1ccc2[nH]nc(C)c2c1.O=C(O)C(F)(F)F [GSK682037],0,44,62,68,33,35,7,0,90.7,43
COc1cccc(-c2ccc3c(NC(=O)C4CC4)n[nH]c3n2)c1 [SB-710903],0,0,0,0,9,42,0,0,0,17
NCCCC(NC(=O)c1cc(Br)c(-c2ccnc3[nH]ccc23)s1)c1ccccc1.O=C(O)C(F)(F)F.O=C(O)C(F)(F)F (stereo not shown) [GSK1287544],0,0,2,20,4,0,0,0,71,50
